We go through 40 sequences from publication PMC5700166.

The target of the assay is GST-Hu-p50 (Homo sapiens, UniProt P19838 7-356). As to the kind of experiment: protein-binding microarray (PBM); PBM: ~300 nM protein, 6 mM HEPES pH 7.8, 80 mM KCl, 0.5 mM EDTA, 0.5 mM EGTA, 6% glycerol, 35 ng/ul poly-dIdC, 1% milk, 1 h, room temperature; Ap Aiptasia and Nv Nematostella (sea anemones) / Co Capsaspora / Aq Amphimedon (sponge) / Dm Drosophila / Hu human; RHD is the Rel homology domain; high values mean tight binding. The following applies: dsDNA, one strand shown.
GST-Hu-p50, sequence (P19838 7-356): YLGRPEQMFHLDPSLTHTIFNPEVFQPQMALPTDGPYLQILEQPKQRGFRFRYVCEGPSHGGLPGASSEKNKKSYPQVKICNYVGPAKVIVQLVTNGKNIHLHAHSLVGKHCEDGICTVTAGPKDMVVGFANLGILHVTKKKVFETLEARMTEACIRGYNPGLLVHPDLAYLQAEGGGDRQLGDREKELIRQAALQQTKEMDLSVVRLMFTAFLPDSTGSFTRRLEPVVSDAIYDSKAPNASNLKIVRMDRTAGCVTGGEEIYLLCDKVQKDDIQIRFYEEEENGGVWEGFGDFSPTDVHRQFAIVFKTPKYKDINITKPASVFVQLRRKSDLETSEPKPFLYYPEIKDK
“CCGATTAACATCAGAAATACCCCTGATGTTAATCGGGTCTTGATTCGCTTGACGCTGCTG”: the binding signal was found to be 5.86 z-score.

“CCGATTAACATCAAATCATTCCCTGATGTTAATCGGGTCTTGATTCGCTTGACGCTGCTG” displayed a binding signal of 1.78 z-score. As for “CCGATTAACATCAGAATTACCCCTGATGTTAATCGGGTCTTGATTCGCTTGACGCTGCTG”, the figure is 4.69 z-score.

Take “CCGATTAACATCAGGGGGGTTAATGATGTTAATCGGGTCTTGATTCGCTTGACGCTGCTG”: the binding signal was determined as 4.97 z-score. Take “CCGATTAACATCAAAATTCCCCCTGATGTTAATCGGGTCTTGATTCGCTTGACGCTGCTG”: the binding signal was found to be 8.09 z-score. As for “CCGATTAACATCAATTCCCCTGATGATGTTAATCGGGTCTTGATTCGCTTGACGCTGCTG”, the figure is 5.75 z-score. As for “CCGATTAACATCAGGGGAATACCTGATGTTAATCGGGTCTTGATTCGCTTGACGCTGCTG”, the figure is 6.93 z-score.

“CCGATTAACATCATTCCCGGGAATGATGTTAATCGGGTCTTGATTCGCTTGACGCTGCTG” gave a binding signal of 2.31 z-score. For “CCGATTAACATCACGAAATCCCCTGATGTTAATCGGGTCTTGATTCGCTTGACGCTGCTG”, the binding signal came to 7.74 z-score. In turn, “CCGATTAACATCAATCTTCCCCCTGATGTTAATCGGGTCTTGATTCGCTTGACGCTGCTG” registered a binding signal of 6.3 z-score. The sequence “CCGATTAACATCAGAGTTCCCCCTGATGTTAATCGGGTCTTGATTCGCTTGACGCTGCTG” showed a binding signal of 6.39 z-score.

With “CCGATTAACATCAGGGGATAACCTGATGTTAATCGGGTCTTGATTCGCTTGACGCTGCTG”, the binding signal turned out to be 4.93 z-score. “CCGATTAACATCAGGGGATTCCATGATGTTAATCGGGTCTTGATTCGCTTGACGCTGCTG”: the binding signal amounted to 6.77 z-score. In turn, “CCGATTAACATCAAGGGGGATATTGATGTTAATCGGGTCTTGATTCGCTTGACGCTGCTG” registered a binding signal of 6.33 z-score. Regarding “CCGATTAACATCAGGGGGGAAAATGATGTTAATCGGGTCTTGATTCGCTTGACGCTGCTG”, the binding signal is 7.08 z-score.

The sequence “CCGATTAACATCAAAATCCCCCTTGATGTTAATCGGGTCTTGATTCGCTTGACGCTGCTG” had a binding signal of 8.9 z-score.

For the sequence “CCGATTAACATCAGGGGTATTTATGATGTTAATCGGGTCTTGATTCGCTTGACGCTGCTG”, the binding signal was 5.56 z-score. With “CCGATTAACATCAGGGAGTTTTATGATGTTAATCGGGTCTTGATTCGCTTGACGCTGCTG” the figure was 5.8 z-score; with “CCGATTAACATCAAGGGGGTTTCTGATGTTAATCGGGTCTTGATTCGCTTGACGCTGCTG”, 7.39 z-score. On to “CCGATTAACATCAAAACTCCCCGTGATGTTAATCGGGTCTTGATTCGCTTGACGCTGCTG”, for which the binding signal worked out at 5.74 z-score. “CCGATTAACATCAATTTTCCCCATGATGTTAATCGGGTCTTGATTCGCTTGACGCTGCTG”: the binding signal is 6.08 z-score. Consider “CCGATTAACATCAAAAAATCCCATGATGTTAATCGGGTCTTGATTCGCTTGACGCTGCTG”, for which the binding signal turned out to be 4.75 z-score. As for “CCGATTAACATCAGGGGAAAGAATGATGTTAATCGGGTCTTGATTCGCTTGACGCTGCTG”, the figure is 5.05 z-score; as for “CCGATTAACATCAATTTTCCCACTGATGTTAATCGGGTCTTGATTCGCTTGACGCTGCTG”, 3.37 z-score. With “CCGATTAACATCAAATTTCCCATTGATGTTAATCGGGTCTTGATTCGCTTGACGCTGCTG”, the binding signal is 3.86 z-score. The sequence “CCGATTAACATCAACAAAATCCCTGATGTTAATCGGGTCTTGATTCGCTTGACGCTGCTG” showed a binding signal of 2.65 z-score. For “CCGATTAACATCAGGGGAAAACATGATGTTAATCGGGTCTTGATTCGCTTGACGCTGCTG”, the binding signal came out at 6.18 z-score. “CCGATTAACATCAGGCCTTTCCCTGATGTTAATCGGGTCTTGATTCGCTTGACGCTGCTG” displayed a binding signal of 3.53 z-score. As to “CCGATTAACATCAGGGAGTACCCTGATGTTAATCGGGTCTTGATTCGCTTGACGCTGCTG”, the binding signal was 3.38 z-score. With “CCGATTAACATCAGGACGTCCCCTGATGTTAATCGGGTCTTGATTCGCTTGACGCTGCTG” the figure was 4.57 z-score; with “CCGATTAACATCACAAAAAACCCTGATGTTAATCGGGTCTTGATTCGCTTGACGCTGCTG”, 4.61 z-score; with “CCGATTAACATCAGATAATCCCCTGATGTTAATCGGGTCTTGATTCGCTTGACGCTGCTG”, 6.48 z-score.

“CCGATTAACATCAGGGAAAGACCTGATGTTAATCGGGTCTTGATTCGCTTGACGCTGCTG” showed a binding signal of 3.67 z-score. Sequence “CCGATTAACATCAGGGGAAAAGATGATGTTAATCGGGTCTTGATTCGCTTGACGCTGCTG” yielded a binding signal of 5.18 z-score.

With “CCGATTAACATCAGCAATCCCCCTGATGTTAATCGGGTCTTGATTCGCTTGACGCTGCTG”, the binding signal stood at 6.73 z-score.

Turning to “CCGATTAACATCAAGGGGGAATCTGATGTTAATCGGGTCTTGATTCGCTTGACGCTGCTG”, the binding signal came out at 7.36 z-score. For “CCGATTAACATCAATAAAACCCCTGATGTTAATCGGGTCTTGATTCGCTTGACGCTGCTG”, the binding signal is 6.19 z-score.

For the sequence “CCGATTAACATCACAAAATTCCCTGATGTTAATCGGGTCTTGATTCGCTTGACGCTGCTG”, the binding signal stood at 6.04 z-score. As for “CCGATTAACATCAAGAGATTCCCTGATGTTAATCGGGTCTTGATTCGCTTGACGCTGCTG”, the figure is 2.78 z-score; as for “CCGATTAACATCAAGGGGAATTCTGATGTTAATCGGGTCTTGATTCGCTTGACGCTGCTG”, 7.65 z-score.
